{
  "source": "PubChem BioAssay (NCI)",
  "note": "Values joined by “and” are separate entries in the source; they are usually repeats but may differ in a detail not shown here. Identical values can stand only once. About 83,000 compounds went through this panel and 20% of them were active in at least one assay; those are over-represented in the sample as a whole.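 Percent growth is the endpoint: 0 to 100 indicates growth inhibition (40 means 60% inhibition), 0 means no net growth, and negative values indicate cell death.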 Values without a mark were called inactive. Active and inactive are the calls of the source. The calls were made as follows: active = growth percent below 10; inactive = the rest.",
  "data": [
    {"tested_on": "HL-60(TB) leukemia", "assay": "NCI-60 one-dose screen, 48 h (100 = growth as untreated, 0 = no growth, -100 = all killed)", "conditions": "10 µM unless noted", "values": [
      {"smiles": "Cn1cc(-c2nnc(N)nc2-c2c[nH]c3ccccc23)c2cccnc21", "growth": "13.5%"},
      {"smiles": "O=C(Cn1c(/C=C/c2ccccc2)nc2ccccc2c1=O)Nc1ccc(Cl)cc1", "growth": "99.2%"},
      {"smiles": "COc1ccc2c(c1)C(=N/N=C(\\C)c1ccc(OC)c(S(N)(=O)=O)c1)C(=O)N2", "growth": "91.7%"},
      {"smiles": "CCOC(=O)C1=C(N)N(c2ccccc2)C2=C(C(=O)CC(C)(C)C2)C1c1cccc(Cl)c1Cl", "note": "(stereo not drawn)", "growth": "46.2%"},
      {"smiles": "COc1c(F)ccc(C(=O)Nc2ccc3nc(NC(=O)C4CCCN(S(=O)(=O)c5cccc(C(F)(F)F)c5)C4)sc3c2)c1F", "note": "(stereo not drawn)", "growth": "72.1%"},
      {"smiles": "COc1cc(-c2ccc(/C=N/NC(=O)c3[nH]c4ccc(Br)cc4c3-c3ccccc3)s2)cc(OC)c1OC", "growth": "99%"},
      {"smiles": "O=C(NO)c1ccc(CNc2nc(-c3ccccc3)c3ccccc3n2)cc1", "growth": "-4.14% (active)"},
      {"smiles": "CC(=O)Nc1cccc(-c2nc3cc(-c4ccc(O)cc4)ccc3n2C)c1", "growth": "20.7%"},
      {"smiles": "COc1cc(C2CC(c3ccc(S(=O)(=O)NCCNc4nc(Nc5ccc(F)cc5)nc(N(C)C)n4)cc3)=Nc3c(N)nc(N)nc3N2)cc(OC)c1OC", "note": "(stereo not drawn)", "growth": "80.3%"},
      {"smiles": "C#CCN(C)CCCOc1ccc(N(C)C(=O)c2cc(C(C)C)c(O)cc2O)cc1Cl", "growth": "-40.7% (active)"},
      {"smiles": "Nc1cc(-c2c[nH]c3ccc(F)cc23)nc2cc(-c3c[nH]c4ccccc34)nn12", "growth": "-0.0986% (active)"},
      {"smiles": "C/C(=N\\N=C1/C(=O)Nc2ccc(Cl)cc21)c1ccc2c(c1)Nc1ccccc1S2", "growth": "8.43% (active)"},
      {"smiles": "COc1ccc(C2c3sc4ccc(C)cc4c3Oc3nc(N)nc(N)c32)cc1", "note": "(stereo not drawn)", "growth": "84.8%"},
      {"smiles": "O=C(O)CCCCCCCCCCN1C(=O)/C(=C/c2cnc(-c3ccccc3)s2)SC1=S", "growth": "63.6%"},
      {"smiles": "C#CCOc1cc(N(CC)CC)ccc1C(C(=O)NC(C)(C)C)N(C(=O)C1CCc2cc(F)ccc2O1)c1ccc(F)cc1F", "note": "(stereo not drawn)", "growth": "6.7% (active)"},
      {"smiles": "NC(=O)c1ccc(-c2ccc3ncnc(N4CCc5cc(F)c(Cl)cc54)c3c2)cn1", "growth": "64.9%"},
      {"smiles": "CC(=O)Nc1ccc(-c2cn(-c3cccc(C(=O)Nc4ccc(Cl)c(C(F)(F)F)c4)c3)nn2)cn1", "growth": "35%"},
      {"smiles": "COc1ccc(NC(=O)CSc2nnc(-c3ccc4nc(-c5ccc(Cl)cc5)[nH]c4c3)o2)cc1", "growth": "63%"},
      {"smiles": "C=C1CCC2C3(C)COC(c4ccco4)OC3CCC2(C)C1CC(Sc1ccccc1)C1=CCOC1=O", "note": "(stereo not drawn)", "growth": "-21.6% (active)"},
      {"smiles": "O=C(CSc1ccc(-c2ccc(Cl)cc2)nn1)Nc1ccc(Cl)c(C(F)(F)F)c1", "growth": "32.7%"},
      {"smiles": "CN1CCN(C(=O)CCN(C(=O)Oc2cc3c(c4ccccc24)[C@H](CCl)CN3C(=O)c2cc3cc(OCCCN4CCC4)ccc3[nH]2)[C@H]2CCSSC2)CC1", "growth": "-56.7% (active)"},
      {"smiles": "Nc1cc(-c2c[nH]c3ccc(Br)cc23)nc2cc(-c3c[nH]c4ccccc34)nn12", "growth": "-15% (active)"},
      {"smiles": "O=C(Cn1c(/C=C/c2ccc([N+](=O)[O-])cc2)nc2ccccc2c1=O)Nc1ccccc1", "growth": "102%"},
      {"smiles": "O=C(Nc1ccc(Cl)c([N+](=O)[O-])c1)Nc1ccc(Cl)c([N+](=O)[O-])c1", "growth": "2.93% (active)"},
      {"smiles": "Nc1cccc(-n2c(COc3ccc(I)cc3)nc3ccccc32)c1", "growth": "118% and 98%"},
      {"smiles": "O=C(N=Nc1c(O)[nH]c2ccc(Cl)cc12)c1ccc2nc(-c3ccc(Cl)cc3)[nH]c2c1", "growth": "45.2%"},
      {"smiles": "N#Cc1c(-c2ccc(Cl)cc2)nc2n[nH]c(-c3ccc(Cl)cc3)c2c1-c1cccs1", "growth": "23.7%"},
      {"smiles": "Cc1ccc(-c2nc(Nc3ccc(C)c(S(N)(=O)=O)c3)c3ccccc3n2)cc1", "growth": "89.1%"}
    ]}
  ]
}
